Only some compounds are listed: those with a hit (about 0.86% of all), similar ones and a draw of the others.
CDC25B-CDK2 inh: human CDC25B-CDK2/CyclinA binding inhibition | P30305+P24941 | HTRF CDC25B-CDK2/CyclinA binding, anti-His/anti-Flag; active compounds read high | z-score (no concentration beside the values) | hit rate 0.72% among 94,000; in the data active = z-score above about 3.2
TAR Tat displ: HIV-1 TAR-Tat binding disruption | hit rate 0.6% among 100,000 | z-score (test concentration not listed) | HIV-1 TAR RNA, Tat peptide displacement FRET; active compounds read high; active = z-score of 3 or more in at least 2 runs
* hit, by the source's call.

Results for CN(C)CCCNc1cc(N(C)CCO)c2noc3c2c1C(=O)c1ccccc1-3 ?
CDC25B-CDK2 inh: -4; TAR Tat displ: 7*

Results for O=c1cc(-c2ccccc2)nc2nc(NCc3ccc(Cl)cc3)[nH]n12 ?
CDC25B-CDK2 inh: -2.9; TAR Tat displ: -0.07

Results for CNCCCCc1cnc(C)c2[nH]c3ccccc3c12 ?
TAR Tat displ: 5*

How did CC(CC(=O)NCc1ccco1)CC1=NS(=O)(=O)c2ccccc2N1 (stereo unspecified) do in these assays?
TAR Tat displ: 9.5*

What do the screens show for `O=c1[nH]cnc2nn(-c3ccccc3)cc12`?
CDC25B-CDK2 inh: 1.2; TAR Tat displ: 4*

How did O=C(CCS(=O)(=O)c1cccc2nsnc12)Nc1cccc(Cl)c1 do in these assays?
CDC25B-CDK2 inh: -0.03; TAR Tat displ: -0.64

Results for COc1ccc(-c2nnc3[nH]c(=O)n(C)c(=O)c3n2)cc1OC ?
CDC25B-CDK2 inh: -2.7; TAR Tat displ: 8.2*

What do the screens show for `c1ccc(-c2cn(-c3ccccc3)c3ncnc(NCc4cccs4)c23)cc1`?
TAR Tat displ: 2.8

Results for CCCCC(=O)Nc1ccc2nc(NS(C)(=O)=O)sc2c1 ?
TAR Tat displ: -0.5

What do the screens show for `CSc1ccccc1NC(=S)Nc1ccc(Cl)cc1`?
CDC25B-CDK2 inh: -1.5

Results for COc1ccccc1OCCn1c(CN2CCOCC2)nc2ccccc21 ?
CDC25B-CDK2 inh: 1.2; TAR Tat displ: 1.8

Results for CC1CCN(S(=O)(=O)c2ccc3c(c2)oc(=O)n3CC(=O)NC2CCCc3ccccc32)CC1 (stereo unspecified) ?
CDC25B-CDK2 inh: -0.96; TAR Tat displ: 1.5

What do the screens show for `CC(C)(C)N[C@H]1CS(=O)(=O)C[C@@H]1S(=O)(=O)c1ccccc1`?
CDC25B-CDK2 inh: -0.12; TAR Tat displ: 19*

What do the screens show for `CC(=O)N1N=C(CSc2nnc(-c3ccccc3)n2-c2ccccc2)OC1c1ccc(C)o1` (stereo unspecified)?
TAR Tat displ: 0.39

How did CC1(C)SC(c2ccccc2)N[C@H]1C(=O)O (stereo partly specified) do in these assays?
CDC25B-CDK2 inh: -2.3

Results for CN(C(=O)C1=CC(c2ccco2)=NS(=O)(=O)N1C)c1ccccc1 ?
CDC25B-CDK2 inh: -2.2; TAR Tat displ: -0.14

How did CCCN1CCN(c2cc(NCCO)c3c4c(onc24)-c2ccccc2C3=O)CC1 do in these assays?
CDC25B-CDK2 inh: -3.6; TAR Tat displ: 2.9

How did Cc1nn(C(C)C(=O)NC2CC2)c2ccccc12 (stereo unspecified) do in these assays?
CDC25B-CDK2 inh: -1.7; TAR Tat displ: 1.5

Results for CC1=C(C(=O)NCc2cccs2)C2(CCN(S(=O)(=O)c3cccs3)CC2)OC1=O ?
TAR Tat displ: -0.76

How did CC(=O)NCCNC(=O)CCc1nc2sc3c(c2c(=O)[nH]1)CCCCC3 do in these assays?
TAR Tat displ: 6*

How did O=C(O)CNC(=O)CCCCC(=O)NCC(=O)O do in these assays?
CDC25B-CDK2 inh: 10*

Results for CN(C)CCNc1cc(N2CCOCC2)c2noc3c2c1C(=O)c1ccccc1-3 ?
CDC25B-CDK2 inh: -2; TAR Tat displ: -1.4

Results for CC(CCc1ccccc1)NC(=O)c1cccc(NC2=NC3CS(=O)(=O)CC3S2)c1 (stereo unspecified) ?
CDC25B-CDK2 inh: -2.3

Results for Cn1c2c(c(=O)[nH]c1=O)C(c1ccccc1)C1=C(N2)c2ccccc2C1=O (stereo unspecified) ?
CDC25B-CDK2 inh: -2.6; TAR Tat displ: -18

What do the screens show for `Oc1ccc(-c2nc(-c3ccccc3)c(-c3ccc(O)cc3)[nH]2)cc1`?
CDC25B-CDK2 inh: -1.4; TAR Tat displ: -1.7

Results for CSc1ncc2c(=O)n(CC(=O)N(C)c3ccc(F)cc3)cnc2n1 ?
TAR Tat displ: 0.97

Results for O=C1c2ccccc2-c2onc3c(N4CCCCC4)cc(NCCN4CCCC4)c1c23 ?
CDC25B-CDK2 inh: -0.44; TAR Tat displ: 0.1

Results for COC(=O)c1ccc(N2CSC3=C(C#N)C(c4ccc(C)cc4)CC(=O)N3C2)cc1 (stereo unspecified) ?
CDC25B-CDK2 inh: 16*; TAR Tat displ: 1.3

How did O=C(CSc1nc2cc(Cl)ccc2o1)Nc1cc(C(F)(F)F)cc(C(F)(F)F)c1 do in these assays?
CDC25B-CDK2 inh: -0.85

Results for Cn1c(=O)c2c(-c3ccccc3Br)n(-c3ccccc3)cc2n(C)c1=O ?
CDC25B-CDK2 inh: -0.69; TAR Tat displ: 0.54

What do the screens show for `CCc1ccc2occ(CC(=O)Nc3sc4c(c3C(=O)NCC3CCCO3)CCCC4)c2c1` (stereo unspecified)?
CDC25B-CDK2 inh: 2.6; TAR Tat displ: 1.4

How did CC1=C(C(=O)Nc2ccccc2)C(c2cccs2)C(C#N)=C(SCc2ccccc2)N1 (stereo unspecified) do in these assays?
CDC25B-CDK2 inh: -0.61

What do the screens show for `CCc1ccc(C2CC(=O)Nc3cc4c(cc32)OCCO4)cc1` (stereo unspecified)?
CDC25B-CDK2 inh: 4.4*; TAR Tat displ: 0.55

How did CCOc1ccc(-c2csc(-c3cc4c([nH]c3=O)CC(c3ccco3)CC4=O)n2)cc1 (stereo unspecified) do in these assays?
CDC25B-CDK2 inh: 19*; TAR Tat displ: -5.3
